Measured values taken from PubChem BioAssay (NCI).
About 79,000 compounds went through this panel and 15% of them were active in at least one assay; those are over-represented in the sample as a whole. Unmarked numbers belong to inactive results. The source made the active and inactive calls. No stated cut-off is given here; in the data, active means growth inhibition above about 70%; inactive means the rest.

Assays:
[1] = NCI Yeast Anticancer Drug Screen. Data for the sgs1 strain (AID 173);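 further: 0% = growth of vehicle-only control cultures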; settings: S. cerevisiae sgs1 mutant, stronger effect = higher value
How it was run: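 A genetically defined yeast mutant is incubated with the test compound, and its growth is compared to that of the same strain given vehicle.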

[2] = NCI Yeast Anticancer Drug Screen. Data for the mlh1 rad18 strain (AID 175); settings: S. cerevisiae mlh1 rad18 strain growth inhibition, stronger effect = higher value
How it was run: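 Steps: expose repair-defective yeast to compound; measure growth; express inhibition against vehicle-treated controls.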

[3] = NCI Yeast Anticancer Drug Screen. Data for the rad18 strain (AID 177); settings: S. cerevisiae rad18 mutant growth inhibition, stronger effect = higher value
How it was run: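 Measured value is growth inhibition of a yeast strain bearing a DNA repair alteration, referenced to vehicle-treated cells.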

[4] = NCI Yeast Anticancer Drug Screen. Data for the rad52 strain (AID 147);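 further: 0% = growth of vehicle-treated control cultures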; settings: S. cerevisiae rad52 mutant growth inhibition, stronger effect = higher value
How it was run: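 Here a repair-compromised yeast strain receives each compound; its growth is then quantified and normalised to vehicle-only controls.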

[5] = NCI Yeast Anticancer Drug Screen. Data for the wt1 strain (AID 149);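 further: 0% = growth of vehicle-treated wt1 cultures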; settings: S. cerevisiae wt1 strain (SPY 50644) growth inhibition, stronger effect = higher value
How it was run: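 Readout: yeast growth inhibition, normalised to vehicle controls, in the wt1 strain exposed to test compounds.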

[6] = NCI Yeast Anticancer Drug Screen. Data for the rad50EPP+ strain (AID 151);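 further: 0% = growth of vehicle-treated control cultures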; settings: S. cerevisiae rad50 mutant strain, stronger effect = higher value
How it was run: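 Read-out is yeast growth inhibition relative to vehicle; cells used were the rad50EPP+ strain.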

[7] = NCI Yeast Anticancer Drug Screen. Data for the mgt1 strain (AID 153); settings: S. cerevisiae mgt1 mutant growth inhibition, stronger effect = higher value
How it was run: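 Measured: inhibition of mgt1 yeast growth by compound, normalized to vehicle-treated cultures.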

[8] = NCI Yeast Anticancer Drug Screen. Data for the mec2-1 strain (AID 157); settings: S. cerevisiae mec2-1 strain, stronger effect = higher value
How it was run: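 Using mec2-1 yeast: add compound, measure growth, express inhibition versus vehicle-treated cultures.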

[9] = NCI Yeast Anticancer Drug Screen. Data for the rad14 strain (AID 159);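 further: 0% = growth of vehicle-treated control cultures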; settings: S. cerevisiae rad14 strain growth inhibition, stronger effect = higher value
How it was run: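 Compound-treated yeast with a defined DNA-repair lesion; growth inhibition normalised to vehicle-treated cultures.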

[10] = NCI Yeast Anticancer Drug Screen. Data for the sgs1 mgt1 strain (AID 161);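 further: 0% = growth of cultures given vehicle only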; settings: S. cerevisiae sgs1 mgt1 strain, stronger effect = higher value
How it was run: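 Growth of a repair-deficient yeast mutant was monitored after compound treatment and expressed as inhibition relative to vehicle-treated cultures.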

[11] = NCI Yeast Anticancer Drug Screen. Data for the CLN2oe strain (AID 163);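 further: 0% = growth of vehicle-only control cultures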; settings: S. cerevisiae CLN2oe strain, stronger effect = higher value
How it was run: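 Whole-cell yeast growth assay. A strain engineered for altered cell-cycle control received compound, and inhibition relative to vehicle-treated cultures was recorded.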

[12] = NCI Yeast Anticancer Drug Screen. Data for the cln2 rad14 strain (AID 165);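 further: 0% = growth equal to vehicle treated cultures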; settings: S. cerevisiae cln2 rad14 strain, stronger effect = higher value
How it was run: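 Yeast strain cln2 rad14, bearing defects in cell cycle control and DNA repair, serves as the test system; values reflect growth inhibition compared with vehicle.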

[13] = NCI Yeast Anticancer Drug Screen. Data for the bub3 strain (AID 167); settings: S. cerevisiae bub3 mutant strain, stronger effect = higher value
How it was run: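 Growth of a checkpoint-deficient yeast mutant is measured after compound exposure. Values represent inhibition relative to vehicle.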

[14] = NCI Yeast Anticancer Drug Screen. Data for the wt2 strain (AID 169);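 further: 0% = growth of vehicle-treated yeast cultures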; settings: S. cerevisiae wt2 strain growth inhibition, stronger effect = higher value
How it was run: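 Treated yeast vs. vehicle-treated yeast: growth inhibition determined.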

[15] = NCI Yeast Anticancer Drug Screen. Data for the mlh1 strain (AID 171);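 further: 0% = growth of vehicle-treated control cultures of the same strain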; settings: S. cerevisiae mlh1 strain growth inhibition, stronger effect = higher value
How it was run: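 A yeast strain with a defined genetic lesion serves as the test organism. Cultures receive compound or vehicle, and growth is measured.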

[16] = NCI Yeast Anticancer Drug Screen. Data for the rad50 strain (AID 155);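 further: 0% = growth of vehicle-only cultures of the same strain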; settings: S. cerevisiae rad50 strain growth inhibition, stronger effect = higher value
How it was run: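 Compounds were tested on a yeast strain with an engineered DNA damage repair alteration; the reported value is growth inhibition normalised to vehicle treatment.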

[17] = at 5.0 µM (retest, dose inferred, filed as 0.5)
[18] = at 50.0 µM (retest, dose inferred, filed as 5.0)

Compound: CN(C)CCNc1ccc2ncn3c4ccc(O)cc4c(=O)c1c23
- growth inhibition ([1]; at 33.0 µM): -16%
- growth inhibition ([1]; at 100.0 µM): -23%
- growth inhibition [2, 17]: 4%
- growth inhibition [2, 18]: 12%
- growth inhibition ([2]; at 50.0 µM): -48.5%
- growth inhibition ([3]; at 1.2 µM): -23%
- growth inhibition ([3]; at 3.7 µM): -1%
- growth inhibition ([3]; at 11.0 µM): -9%
- growth inhibition ([3]; at 33.0 µM): -12%
- growth inhibition ([3]; at 100.0 µM): -12%

Compound: CC(C)OP(=O)(OC(C)C)/C(Cl)=N/Nc1ccc([N+](=O)[O-])cc1
- growth inhibition ([4]; at 1.2 µM): -10%
- growth inhibition ([4]; at 3.7 µM): -6%
- growth inhibition ([4]; at 11.0 µM): 52%
- growth inhibition ([4]; at 33.0 µM): 90% (active)
- growth inhibition ([4]; at 100.0 µM): 95% (active)
- growth inhibition ([5]; at 1.2 µM): -10%
- growth inhibition ([5]; at 3.7 µM): -10%
- growth inhibition ([5]; at 11.0 µM): 19%
- growth inhibition ([5]; at 33.0 µM): 38%
- growth inhibition ([5]; at 100.0 µM): 85% (active)
- growth inhibition ([6]; at 1.2 µM): 25%
- growth inhibition ([6]; at 3.7 µM): 50%
- growth inhibition ([6]; at 11.0 µM): 93% (active)
- growth inhibition ([6]; at 33.0 µM): 96% (active)
- growth inhibition ([6]; at 100.0 µM): 96% (active)
- growth inhibition ([7]; at 1.2 µM): -21%
- growth inhibition ([7]; at 3.7 µM): -29%
- growth inhibition ([7]; at 11.0 µM): 16%
- growth inhibition ([7]; at 33.0 µM): 78% (active)
- growth inhibition ([7]; at 100.0 µM): 94% (active)
- growth inhibition ([8]; at 1.2 µM): -5%
- growth inhibition ([8]; at 3.7 µM): -3%
- growth inhibition [8, 17]: 13%
- growth inhibition ([8]; at 11.0 µM): 52%
- growth inhibition ([8]; at 33.0 µM): 81% (active)
- growth inhibition [8, 18]: 80% (active)
- growth inhibition ([8]; at 50.0 µM): 81% (active)
- growth inhibition ([8]; at 100.0 µM): 90% (active)
- growth inhibition ([9]; at 1.2 µM): -8%
- growth inhibition ([9]; at 3.7 µM): 6%
- growth inhibition ([9]; at 11.0 µM): 24%
- growth inhibition ([9]; at 33.0 µM): 34%
- growth inhibition ([9]; at 100.0 µM): 80% (active)
- growth inhibition [10, 17]: 6%
- growth inhibition [10, 18]: 74% (active)
- growth inhibition ([10]; at 50.0 µM): 90.8% (active)
- growth inhibition ([11]; at 1.2 µM): 18%
- growth inhibition ([11]; at 3.7 µM): 20%
- growth inhibition ([11]; at 11.0 µM): 79% (active)
- growth inhibition ([11]; at 33.0 µM): 95% (active)
- growth inhibition ([11]; at 100.0 µM): 96% (active)
- growth inhibition [12, 17]: 28%
- growth inhibition [12, 18]: 80% (active)
- growth inhibition ([12]; at 50.0 µM): 89.2% (active)
- growth inhibition ([13]; at 1.2 µM): -4%
- growth inhibition ([13]; at 3.7 µM): 3%
- growth inhibition [13, 17]: 29%
- growth inhibition ([13]; at 11.0 µM): 86% (active)
- growth inhibition ([13]; at 33.0 µM): 95% (active)
- growth inhibition [13, 18]: 95% (active)
- growth inhibition ([13]; at 50.0 µM): 91.6% (active)
- growth inhibition ([13]; at 100.0 µM): 95% (active)
- growth inhibition ([14]; at 1.2 µM): 3%
- growth inhibition ([14]; at 3.7 µM): 5%
- growth inhibition ([14]; at 11.0 µM): 39%
- growth inhibition ([14]; at 33.0 µM): 71% (active)
- growth inhibition ([14]; at 100.0 µM): 93% (active)
- growth inhibition ([15]; at 1.2 µM): 13%
- growth inhibition ([15]; at 3.7 µM): 23%
- growth inhibition ([15]; at 11.0 µM): 86% (active)
- growth inhibition ([15]; at 33.0 µM): 96% (active)
- growth inhibition ([15]; at 100.0 µM): 94% (active)
- growth inhibition ([1]; at 1.2 µM): 28%
- growth inhibition ([1]; at 3.7 µM): 23%
- growth inhibition ([1]; at 11.0 µM): 94% (active)
- growth inhibition ([1]; at 33.0 µM): 97% (active)
- growth inhibition ([1]; at 100.0 µM): 98% (active)
- growth inhibition [2, 17]: 47%
- growth inhibition [2, 18]: 97% (active)
- growth inhibition ([2]; at 50.0 µM): 87.3% (active)
- growth inhibition ([3]; at 1.2 µM): 29%
- growth inhibition ([3]; at 3.7 µM): 28%
- growth inhibition ([3]; at 11.0 µM): 85% (active)
- growth inhibition ([3]; at 33.0 µM): 96% (active)
- growth inhibition ([3]; at 100.0 µM): 96% (active)

Compound: S=C(NCc1ccccn1)N/N=C/c1ccccn1
- growth inhibition ([4]; at 1.2 µM): 98% (active)
- growth inhibition ([4]; at 3.7 µM): 99% (active)
- growth inhibition ([4]; at 11.0 µM): 99% (active)
- growth inhibition ([4]; at 33.0 µM): 99% (active)
- growth inhibition ([4]; at 100.0 µM): 98% (active)
- growth inhibition ([5]; at 1.2 µM): 98% (active)
- growth inhibition ([5]; at 3.7 µM): 98% (active)
- growth inhibition ([5]; at 11.0 µM): 99% (active)
- growth inhibition ([5]; at 33.0 µM): 99% (active)
- growth inhibition ([5]; at 100.0 µM): 99% (active)
- growth inhibition ([6]; at 1.2 µM): 34%
- growth inhibition ([6]; at 3.7 µM): 63%
- growth inhibition ([6]; at 11.0 µM): 87% (active)
- growth inhibition ([6]; at 33.0 µM): 93% (active)
- growth inhibition ([6]; at 100.0 µM): 96% (active)
- growth inhibition ([7]; at 1.2 µM): 97% (active)
- growth inhibition ([7]; at 3.7 µM): 98% (active)
- growth inhibition ([7]; at 11.0 µM): 99% (active)
- growth inhibition ([7]; at 33.0 µM): 99% (active)
- growth inhibition ([7]; at 100.0 µM): 99% (active)
- growth inhibition ([16]; at 1.2 µM): 97% (active)
- growth inhibition ([16]; at 3.7 µM): 98% (active)
- growth inhibition [16, 17]: 40%
- growth inhibition ([16]; at 11.0 µM): 98% (active)
- growth inhibition ([16]; at 33.0 µM): 98% (active)
- growth inhibition [16, 18]: 99% (active)
- growth inhibition ([16]; at 50.0 µM): 75.5% (active)
- growth inhibition ([16]; at 100.0 µM): 98% (active)
- growth inhibition ([8]; at 1.2 µM): 97% (active)
- growth inhibition ([8]; at 3.7 µM): 98% (active)
- growth inhibition [8, 17]: 33%
- growth inhibition ([8]; at 11.0 µM): 99% (active)
- growth inhibition ([8]; at 33.0 µM): 99% (active)
- growth inhibition [8, 18]: 99% (active)
- growth inhibition ([8]; at 50.0 µM): 84.2% (active)
- growth inhibition ([8]; at 100.0 µM): 99% (active)
- growth inhibition [10, 17]: 69%
- growth inhibition [10, 18]: 99% (active)
- growth inhibition ([10]; at 50.0 µM): 90.1% (active)
- growth inhibition ([11]; at 1.2 µM): 97% (active)
- growth inhibition ([11]; at 3.7 µM): 99% (active)
- growth inhibition ([11]; at 11.0 µM): 99% (active)
- growth inhibition ([11]; at 33.0 µM): 99% (active)
- growth inhibition ([11]; at 100.0 µM): 99% (active)
- growth inhibition [12, 17]: -1%
- growth inhibition [12, 18]: 99% (active)
- growth inhibition ([12]; at 50.0 µM): 89.7% (active)
- growth inhibition ([13]; at 1.2 µM): 94% (active)
- growth inhibition ([13]; at 3.7 µM): 98% (active)
- growth inhibition [13, 17]: -10%
- growth inhibition ([13]; at 11.0 µM): 99% (active)
- growth inhibition ([13]; at 33.0 µM): 99% (active)
- growth inhibition [13, 18]: 99% (active)
- growth inhibition ([13]; at 50.0 µM): 90.1% (active)
- growth inhibition ([13]; at 100.0 µM): 98% (active)
- growth inhibition ([15]; at 1.2 µM): 96% (active)
- growth inhibition ([15]; at 3.7 µM): 98% (active)
- growth inhibition ([15]; at 11.0 µM): 98% (active)
- growth inhibition ([15]; at 33.0 µM): 97% (active)
- growth inhibition ([15]; at 100.0 µM): 98% (active)
- growth inhibition [2, 17]: 5%
- growth inhibition [2, 18]: 99% (active)
- growth inhibition ([2]; at 50.0 µM): 90.7% (active)
- growth inhibition ([3]; at 1.2 µM): 98% (active)
- growth inhibition ([3]; at 3.7 µM): 98% (active)
- growth inhibition ([3]; at 11.0 µM): 98% (active)
- growth inhibition ([3]; at 33.0 µM): 98% (active)
- growth inhibition ([3]; at 100.0 µM): 99% (active)
